Source: PubChem (National Center for Advancing Translational Sciences (NCATS))
PI4K2A block – inhibitors of human PI4K2A; Q9BTU6; purified PI4K2A, ADP-Glo luminescence, 1 h; hits give low values; activity change, negative = inhibition, % at 76.9 µM; actives 0.13% (n = 420,000); AID 1346378; in the data active = activity change below about -50%; inconclusive = mostly about -30% to -49%
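PI4K2A activity was measured by ADP-Glo luminescence: enzyme (4 ug/mL stock) and phosphatidylinositol (1.2 mM stock) in Tris pH 7.5/MgCl2/EGTA/Triton X-100 buffer were reacted with ATP (300 microM stock) for one hour at ambient temperature.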
HttQ103 aggreg – mutant huntingtin aggregation inhibition | actives 1.1% (n = 220,000) | PC12 HttQ103-GFP aggregates, Acumen cytometry, 40 h | Potency, µM (highest dose often 46.1 µM), hits mostly inhibitors; note: nearly all actives have a fitted effect of over 60% in size
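Using laser scanning cytometry, GFP-positive aggregates were counted after lysis of PC12 cells induced with 100 nM tebufenozide to express HTT exon 1 Q103–GFP. Compounds were tested in titration.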
GALK inhibitor – blocks human galactokinase activity | Purified GALK, Kinase-Glo residual ATP luminescence | Potency, µM (highest dose often 57.5 µM), usual class: inhibitors | actives 0.007% (n = 270,000)
Target sequence (P51570 whole entry, looked up): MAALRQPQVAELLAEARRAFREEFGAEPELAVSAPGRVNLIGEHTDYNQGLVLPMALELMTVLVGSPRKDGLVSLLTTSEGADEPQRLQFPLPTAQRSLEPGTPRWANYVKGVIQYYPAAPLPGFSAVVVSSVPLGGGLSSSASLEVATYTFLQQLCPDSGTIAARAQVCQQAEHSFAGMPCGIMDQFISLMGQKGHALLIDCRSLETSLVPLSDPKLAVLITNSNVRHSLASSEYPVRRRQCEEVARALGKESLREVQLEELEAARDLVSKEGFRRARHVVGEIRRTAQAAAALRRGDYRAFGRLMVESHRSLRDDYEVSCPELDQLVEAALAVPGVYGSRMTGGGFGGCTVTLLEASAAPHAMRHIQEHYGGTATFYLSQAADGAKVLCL
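GALK at 5 nM final was combined with compound, 35 uM ATP and 100 uM galactose in HEPES pH8.0 with MgCl2 and DTT. The reaction ran one hour at room temperature before luminescent ATP detection.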
HTT ATP protect – cytoprotection in Huntington HTT-Q103 PC12 cell model | actives 0.14% (n = 230,000) | PC12 HTT-Q103 induced, cytoprotection, ATP luminescence, 40 h | AID 1471 | Potency, µM (top dose mostly 56.4 µM), actives largely listed as activators; note: nearly all actives have a fitted effect of over 45% in size
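Stable PC12 Q103-GFP cells in serum-supplemented, phenol red-free DMEM; induction by tebufenozide at 100 nM final; compound dose series; cell viability quantified luminescently from ATP.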
Large screens that a line does not name were inactive. Many of the other results were omitted from the sample, so hits are more common in it than they were. Unless noted, calls come from the whole dose curve; as a rule, active = well fitted curve in the direction sought with a large enough effect; inconclusive = small, poorly fitted or top-dose-only effect, or another doubt; inactive = no such curve, though single readings can be large; an effect the other way counts as inactive or inconclusive.

Cc1cc(C)cc(NS(=O)(=O)c2ccc3c(c2)c(=O)n(C)c(=O)n3C)c1	HttQ103 aggreg 8.9µM
COc1ccc(NC(=O)C2CCCN(c3c4c(nc5ncnn35)CCC4)C2)cc1OC (stereo unspecified)	none
O=C(N/N=C/c1c(O)n(-c2ccccc2Cl)c(=O)c2ccccc12)C1COc2ccccc2O1 (stereo unspecified)	HttQ103 aggreg 13µM
N#C/C(=N\Nc1cccc([N+](=O)[O-])c1)C(=O)c1ccc(Br)cc1	HttQ103 aggreg 1.78µM (no result: HTT ATP protect)
CCN(C(=O)COc1ncnc2sccc12)c1ccccc1	HTT ATP protect 1µM
Cc1nn(-c2ccccc2)c(C)c1C=NNC(=O)CSc1nc2ccccc2n1C	none (no result: HttQ103 aggreg, GALK inhibitor, HTT ATP protect)
CN(C)CCN1CCN(c2cccc(Cl)c2)C1=O	none (no result: HttQ103 aggreg, GALK inhibitor, HTT ATP protect)
CCc1ccc(C(=O)c2cncc(Br)c2)cc1	HttQ103 aggreg 20µM
CCCCOCCCNC(=O)C[C@H]1C[C@@]2(C(=O)OC)C(=C[C@H](C3CCCC3)O[C@@H]2C)N(Cc2cccc3ccccc23)C1=O	none (no result: HttQ103 aggreg, GALK inhibitor, HTT ATP protect)
COc1ccc2cc3c(N)nn(C(=O)c4cccc([N+](=O)[O-])c4)c3nc2c1	HttQ103 aggreg 3.5µM
Cc1c(C#N)c(NC(=O)CCl)n(Cc2cccs2)c1C	HttQ103 aggreg 20µM
CC(C)c1cccc2c([Si](C)(C)C)c3c(nc12)-c1cccc(=O)n1C3	none (no result: PI4K2A block, HttQ103 aggreg, GALK inhibitor)
Cc1cc(Nc2ccccc2)nc(NCc2ccccc2)n1	HttQ103 aggreg 6.3µM
Nc1c(N2CCOCC2)cc(Cl)c2nonc12	PI4K2A block -62
CCN(CC)CC(=O)Nc1c(C)cccc1C(=O)OC	none (no result: HttQ103 aggreg, GALK inhibitor, HTT ATP protect)
Cc1ccsc1C(=O)Nc1ccc(OCc2ccccc2)cc1	PI4K2A block inconclusive (no result: HttQ103 aggreg, HTT ATP protect)
Nc1c(N2CCCC2)cc(Cl)c2nonc12	PI4K2A block -66
COCCCNC(=O)c1cc2cc(Br)ccc2oc1=O	none (no result: HttQ103 aggreg, HTT ATP protect)
Cc1ccc(N=Nc2c(N)[nH]n3c(=O)cc(-c4ccccc4)nc23)cc1	HttQ103 aggreg inconclusive (no result: GALK inhibitor)
NNC(=O)c1cc2c(ccc3ccccc32)o1	none
CCOc1ccc(-c2nnc(N3CCCCC3)c3ccccc23)cc1	HttQ103 aggreg 11µM
C=CCN1c2ccccc2[C@]23C[C@@H](C(=O)OC)N(S(=O)(=O)CCCC)C2=NC(C(=O)OC)=C(C(=O)OC)[C@H]13	none (no result: PI4K2A block, HttQ103 aggreg, GALK inhibitor)
COc1ccc(S(=O)(=O)Cc2ccc(C(=O)N3CCN(c4cc(Cl)ccc4C)CC3)o2)cc1	HttQ103 aggreg 18µM
CC(=O)N1CCN(c2ccc(Oc3ncnc4sccc34)cc2)CC1	HttQ103 aggreg 18µM
CN1C(=O)N(C)C2=NNC=NC2(O)C1=O (stereo unspecified)	none (no result: PI4K2A block, HttQ103 aggreg, GALK inhibitor)
CCSc1nnc(NC(=O)C(NC(=O)c2ccc(Cl)cc2)C(C)C)s1 (stereo unspecified)	HttQ103 aggreg 32µM (no result: HTT ATP protect)
O=C1Oc2ccccc2C(=O)C1C(CC(O)c1ccc(-c2ccc(Br)cc2)cc1)c1ccccc1 (stereo unspecified)	none (no result: PI4K2A block, GALK inhibitor)
CN1/C(=C\C=[N+](C)c2ccccc2)C(C)(C)c2ccccc21	HttQ103 aggreg 6.3µM
O=C(NCc1ccc2c(c1)OCO2)c1ccc(COc2cccc(Cl)c2)o1	HttQ103 aggreg 28µM
c1ccc(CCNc2ncnc3ccccc23)cc1	HttQ103 aggreg 1.8µM
O=C(NNC(=O)c1cc2cc(Br)ccc2oc1=O)c1ccc(O)cc1O	HttQ103 aggreg 35µM, HTT ATP protect inconclusive
COc1cc(C2c3c([nH]c(=O)[nH]c3=O)Nc3ccc4ccccc4c32)ccc1O (stereo unspecified)	none
Cc1csc(NC(=O)C2CC(=O)N(Cc3ccco3)C2)n1 (stereo unspecified)	HttQ103 aggreg 0.63µM, HTT ATP protect 1.1µM
COc1ccc(-c2cnnc(N/N=C/c3ccc(O)c(O)c3)n2)cc1	HttQ103 aggreg 11µM
O=C(Cn1cnc([N+](=O)[O-])n1)N/N=C/c1ccccc1O	HttQ103 aggreg 8.91µM
Cc1ccsc1C(=O)N/N=C/c1ccc2c(c1)OCO2	PI4K2A block -54
CCCCn1cc(C(=O)c2cc(Br)ccc2O)cc(C#N)c1=O	HttQ103 aggreg 16µM
Nc1c(C(=O)NC2CC2)sc2nc3c(c(-c4ccco4)c12)CC/C3=C/c1ccco1	PI4K2A block -74
Cc1ccc(C)c(NC(=O)c2ccc(CS(=O)(=O)Cc3ccccc3C)o2)c1	none (no result: HttQ103 aggreg, GALK inhibitor, HTT ATP protect)
O=C(Nc1ccc(S(=O)(=O)N2CCOCC2)cc1)c1cc(Cl)ccc1NS(=O)(=O)c1ccc(Cl)s1	none (no result: HttQ103 aggreg, GALK inhibitor, HTT ATP protect)
CC(=O)Nc1sc2c(c1-c1nc3ccccc3s1)CCCN(C(C)C)C2	none (no result: HttQ103 aggreg, GALK inhibitor, HTT ATP protect)
Oc1c(Cl)cc(Cl)cc1Sc1cc(Cl)cc(Cl)c1O	HttQ103 aggreg 10µM (no result: GALK inhibitor)
COC(=O)[C@]12C[C@H](CC(=O)N3CCCCC3)C(=O)N(Cc3cccc4ccccc34)C1=C[C@H](C(C)(C)C)O[C@@H]2C	none (no result: HttQ103 aggreg, GALK inhibitor, HTT ATP protect)
COc1ccc(OC)c(S(=O)(=O)N2CCC(C(=O)NCC3COCCO3)CC2)c1 (stereo unspecified)	none (no result: HttQ103 aggreg, GALK inhibitor, HTT ATP protect)
COc1ccc(NC(=O)N2CCc3ccccc32)cc1	PI4K2A block -54
CC(C)(C)S(=O)(=O)/C(C#N)=N/Nc1ccc(Cl)cc1	HttQ103 aggreg 11µM
COc1ccc(-c2nnc(NC(=O)c3ccc(S(=O)(=O)N4COCC4(C)C)cc3)o2)cc1	HttQ103 aggreg 32µM
CCN(CC)C(=O)CC[C@@H]1CC[C@]2(CCCN(Cc3ccncc3)C2)O1	none (no result: HttQ103 aggreg, GALK inhibitor, HTT ATP protect)
Cc1occc1C(=O)N/N=C/c1ccc2c(c1)OCO2	PI4K2A block -65, GALK inhibitor inconclusive
O=C(O)c1ccccc1-c1ccc(/C=C2\SC(=O)N(c3ccccc3)C2=O)o1	none (no result: HttQ103 aggreg, HTT ATP protect)
Cc1ccc(-n2c(SCC(=O)Nc3ccc(Oc4ccccc4)cc3)nnc2-c2ccco2)cc1	none (no result: HttQ103 aggreg, GALK inhibitor, HTT ATP protect)
Fc1ccc(-c2nnc(CN3CCN(c4ncc(C(F)(F)F)cc4Cl)CC3)o2)cc1	HttQ103 aggreg 13µM
c1ccc(-c2ccc(C3=Nn4c(nnc4-c4ccncc4)SC3)cc2)cc1	none (no result: HttQ103 aggreg, GALK inhibitor, HTT ATP protect)
Cc1cc(C(=O)CSc2nc3ccc(Cl)cc3[nH]2)c(C)n1CC1CCCO1 (stereo unspecified)	HttQ103 aggreg 3.16µM
CCCN(CCC)S(=O)(=O)c1ccc(C(=O)Nc2nnc(-c3cc(OC)cc(OC)c3)o2)cc1	HttQ103 aggreg 6.3µM
Cc1nc2sc(C(=O)NC3CC3)c(N)c2c(C)c1Cl	none (no result: HttQ103 aggreg, GALK inhibitor, HTT ATP protect)
O=C(Nc1cccnc1)c1ccccc1O	none
O=C(C1CCC1)N1CCc2cc(S(=O)(=O)N3CCCC3)ccc21	none (no result: HttQ103 aggreg, GALK inhibitor, HTT ATP protect)
CC1=NOC(=O)/C1=C\c1ccc(-c2ccc(Br)cc2C(=O)O)o1	none
